Only a selection was taken, and hits are over-represented in it overall.
Rtt109 HAT inh: inhibitors of Candida albicans Rtt109/Vps75 histone acetyltransferase. purified Rtt109/Vps75, ThioGlo CoA-SH fluorescence, 4 h. inhibition, % at 34.9 µM. Q5AAJ8. 330,000 tested, 0.16% active;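 active means inhibition of at least 50% in every replicate; inconclusive means best replicate reaches 50% inhibition but some replicates fall short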
Target sequence (Q5AAJ8 whole entry, looked up): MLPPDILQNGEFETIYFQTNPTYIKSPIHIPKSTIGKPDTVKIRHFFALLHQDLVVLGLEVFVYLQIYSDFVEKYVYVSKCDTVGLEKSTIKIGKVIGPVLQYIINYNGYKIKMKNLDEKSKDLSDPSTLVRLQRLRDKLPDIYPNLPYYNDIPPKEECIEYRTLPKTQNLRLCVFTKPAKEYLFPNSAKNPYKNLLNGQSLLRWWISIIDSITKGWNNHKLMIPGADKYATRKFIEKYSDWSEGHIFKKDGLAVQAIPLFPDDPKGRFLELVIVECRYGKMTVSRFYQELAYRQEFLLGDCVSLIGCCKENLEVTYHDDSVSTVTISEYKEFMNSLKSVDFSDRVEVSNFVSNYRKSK
DENV2 CPE rescue: protects cells from dengue virus 2 cytopathic effect; DENV2-infected cells, cytopathic effect rescue, plate reader; 350,000 tested, 1.7% active; CPE inhibition, % at 9.99 µM; in the data active means CPE inhibition above about 20%, passing the limit was not always enough; inconclusive means no clear call, values can overlap the other calls; tested in BHK-21 cells;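 further: 0% = median of neutral control wells and 100% = median of positive control wells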
PglD inh: inhibitors of Campylobacter jejuni PglD acetyltransferase. AID 602405. 360,000 tested, 0.098% active. inhibition, % at 12.5 µM. purified PglD enzyme, DTNB colorimetric CoA detection; in the data active means inhibition above about 16%, passing the limit was not always enough; inconclusive means no clear call, values can overlap the other calls
Glyco luc inh: N-linked glycosylation inhibition. D54 ERlucT glycosylation luciferase reporter, 24 h; percent of 100 nM tunicamycin response. reporter increase, % at 12.5 µM. 360,000 tested, 0.23% active. AID 588692;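 active means mean luciferase reporter signal, scaled so untreated is 0 and the glycosylation-blocking control 100, at or above a set limit in every replicate; inconclusive means mean reaches the limit but not every replicate does; inactive means mean below the limit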;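 further: luciferase carries N-glycosylation sites so blocking glycosylation raises the light; 0% = median of neutral control wells and 100% = median of 100 nM tunicamycin wells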
Starred values were filed as active, the others as inactive; ? = inconclusive; / = no result shown; ! = repeats disagree.

SMILES	Rtt109 HAT inh	DENV2 CPE rescue	PglD inh	Glyco luc inh
CC(C)C[C@@H](CN1CCC[C@@H]1CN1C(=S)NC[C@@H]1Cc1ccc(O)cc1)N1C[C@H](Cc2ccc(O)cc2)N(CC2CCCCC2)C1=S	/	28*	9	-14
COc1ccc(-c2sc3ccc(OC)cc3c2C#Cc2cncn2C)cc1	-10	-7	0	0
CCCNC(=O)C[C@H]1CC[C@H]2[C@H](COc3ccc(NC(=O)c4cccc(C(F)(F)F)c4)cc3C(=O)N2C)O1	/	1	-1	/
CCCC1NC(=O)c2cc3ccccc3cc2-n2c1nc1ccc(F)cc1c2=O (centres undefined)	/	67*	1	5
CCc1cc(Cn2nc(-c3ccccc3)cc2C(=O)NCc2ccc(C)cc2)on1	2	111*	5	-1
COCC(=O)Nc1ccc2c(c1)C(=O)N(C)C[C@H](OC)[C@H](C)CN(C(=O)Cc1cccnc1)[C@@H](C)CO2	/	1	2	/
C[C@H](CO)N1C[C@H](C)[C@H](CN(C)CC2CCCCC2)Oc2ccc(NC(=O)Nc3ccc(F)cc3)cc2C1=O	/	-3	6	/
CC(=O)N(C)C[C@@H]1Oc2ncc(-c3ccc(F)cc3)cc2C(=O)N([C@H](C)CO)C[C@H]1C	/	59*	1	/
CC(C)C[C@@H](CO)NS(=O)(=O)c1c(F)cccc1F	3	49*	-2	4
COc1ccc(S(=O)(=O)N(C)C[C@@H]2Oc3ccc(N(C)C)cc3CC(=O)N([C@@H](C)CO)C[C@H]2C)cc1	/	-2	-3	/
O=C(C1CCCC1)N1CC[C@@H]2[C@H]1c1cc(-c3cccc(F)c3)ccc1N[C@@H]2CO	/	-9	/	/
C/C=C/c1ccc([C@@H]2[C@H](C#N)N(C(=O)NC3CCCC3)[C@H]2CO)cc1	/	?	-2	/
O=C1[C@H]2[C@@H](c3ccccc3)N[C@]3(CCCN(Cc4ccc(Cl)cc4)C3=O)[C@H]2C(=O)N1Cc1ccccc1	/	44*	-1	3
O=C(Nc1nnc(Cc2ccccc2F)s1)c1ccccc1Cl	-6	78*	-4	-2
CN1/C(=C\C=O)C(C)(C)c2ccccc21	8	/	/	-2
Cc1noc(C)c1NC(=O)N[C@@H]1CC[C@@H](CC(=O)Nc2ccc(-c3ccccc3)cc2)O[C@H]1CO	/	?	2	/
COc1ccc2c3c([nH]c2c1)[C@@H](CO)N(C(=O)Nc1ccc(F)cc1)CC31CCN(C(=O)Nc2ccc3c(c2)OCO3)CC1	/	6	/	/
Cc1ccc(NC(=S)NC(C)CCc2ccccc2)cc1C (centres undefined)	3	17	/	1
CCOc1cccc(CN(CC)CC2CCCN(CCc3cccc(OC)c3)C2)c1O (centres undefined)	10	10	1	-2
C[C@@H]1CN([C@@H](C)CO)C(=O)Cc2cc(NC(=O)CCN3CCOCC3)ccc2O[C@@H]1CN(C)C	/	-2	-12	/
Cc1cccc2sc(N(CCCN(C)C)C(=O)CCc3ccccc3)nc12	58*	/	5	3
C[C@H]1CN([C@@H](C)CO)S(=O)(=O)c2ccc(C3=CCCC3)cc2O[C@H]1CN(C)C(=O)c1cccnc1	/	?	0	/
COc1ccc(NC(=O)Nc2ccc3c(c2)C(=O)N([C@@H](C)CO)C[C@@H](C)[C@H](CN(C)Cc2ccccc2)OCCCC[C@@H](C)O3)cc1	/	11	-1	/
Cn1cnnc1SCC(=O)c1cc2ccccc2o1	-1	-1	/	3
O=C1/C(=C/c2ccc(F)cc2)SC(=S)N1CC(=O)N1CCCCC1c1cccnc1 (centres undefined)	53*	4	-1	-7
SMILES	Rtt109 HAT inh	DENV2 CPE rescue	PglD inh	Glyco luc inh
Cc1cc(NC(=O)c2ccccc2Cl)c(C(C)C)cc1O	-5	/	/	2
CCC(=O)N1CCCCN2[C@H](C1)[C@H](c1ccc(C#Cc3ccccc3)cc1)[C@@H]2CO	/	7	0	/
C[C@H]1CN([C@@H](C)CO)C(=O)c2ccccc2-c2ccccc2CO[C@H]1CN(C)Cc1ccc(C(F)(F)F)cc1	/	50*	/	/
CN(C)CC(=O)N[C@H]1CC[C@H](CCn2cc(C3CCCCC3)nn2)O[C@H]1CO	/	41*	2	/
C[C@H]1CCCCO[C@@H](CN(C)Cc2ccc3c(c2)OCO3)[C@@H](C)CN([C@@H](C)CO)C(=O)c2cc(NS(=O)(=O)c3cccs3)ccc2O1	/	59*!	-1	/
O=C(NCCc1ccncc1)[C@@H]1[C@@H](CO)[C@@H]2Cn3c(ccc(-c4cccc(F)c4)c3=O)[C@H]1N2	/	85*	-1	/
